# Assay results from ChEMBL document CHEMBL3988442, “University of Dundee, Small-Polar-MMV Screening Library” (2021).
# Molecular target: T1, Tyrosyl-tRNA synthetase, putative (Trypanosoma cruzi (strain CL Brener)) (UniProt Q4DSP6)
# T1 sequence (whole entry): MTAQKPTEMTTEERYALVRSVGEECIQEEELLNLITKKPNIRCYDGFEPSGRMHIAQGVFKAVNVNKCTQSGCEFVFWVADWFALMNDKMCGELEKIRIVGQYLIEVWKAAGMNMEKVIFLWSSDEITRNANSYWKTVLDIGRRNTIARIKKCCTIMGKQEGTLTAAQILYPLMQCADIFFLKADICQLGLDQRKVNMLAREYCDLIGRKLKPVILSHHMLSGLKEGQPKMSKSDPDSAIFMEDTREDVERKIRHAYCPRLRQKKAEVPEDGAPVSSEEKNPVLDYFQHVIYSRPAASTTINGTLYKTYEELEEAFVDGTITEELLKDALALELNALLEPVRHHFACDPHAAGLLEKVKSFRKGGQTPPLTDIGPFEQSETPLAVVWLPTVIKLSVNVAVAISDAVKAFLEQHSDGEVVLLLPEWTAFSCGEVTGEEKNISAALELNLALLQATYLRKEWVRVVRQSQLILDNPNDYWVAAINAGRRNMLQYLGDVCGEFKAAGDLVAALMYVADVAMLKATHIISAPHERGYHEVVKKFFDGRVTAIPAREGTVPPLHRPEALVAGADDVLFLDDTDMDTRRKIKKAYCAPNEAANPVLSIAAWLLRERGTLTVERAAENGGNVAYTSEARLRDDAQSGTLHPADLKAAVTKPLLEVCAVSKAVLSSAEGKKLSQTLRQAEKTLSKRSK
# Assay: Trypanosoma cruzi tyrosyl tRNA synthetase (TcYRS) SOP
# Assay type: functional
# Set-up: scale not given: direction of the effect not stated beside the values
# Conditions: 30 µM
row,SMILES,Percent Effect [%]
1,CCc1nnc(CNCC2CCCN2c2cccnn2)o1 (stereo not given),11.1
2,Cc1cc(NC(=O)CN2CCc3nn(C)c(=O)cc3C2)on1,-5.13
3,CCc1c(C(=O)NCC(=O)OCC2CC2)cnn1-c1ccc(C)cc1,24.1
4,Fc1ccc(CN2CCCN(Cc3cscn3)CC2)cc1,25.9
5,Cc1cc(C)n(CC(=O)N2CCC(NS(C)(=O)=O)CC2)n1,12.2
6,CC(=O)NCCNC(=O)CN1CCN(Cc2nccn2C)C(C)C1 (stereo not given),6.1
7,CSCCCN1CCCC1c1noc(C)n1 (stereo not given),21.9
8,CCn1ccnc1CN1CCC(CNC(=O)c2ccc(C)nc2)C1 (stereo not given),16.1
9,CC(=O)N1CC(Cc2nccc3ccn(C)c23)C1,16.7
10,NC(=O)CN1CCC(NC(=O)c2ccn(-c3cccc(F)c3)n2)CC1,-2.56

# Molecular target: Chromo domain-containing protein 1 (Saccharomyces cerevisiae (strain ATCC 204508 / S288c) (Baker's yeast)) (UniProt P32657)
# Sequence (P32657 whole entry, the tested form may be a part): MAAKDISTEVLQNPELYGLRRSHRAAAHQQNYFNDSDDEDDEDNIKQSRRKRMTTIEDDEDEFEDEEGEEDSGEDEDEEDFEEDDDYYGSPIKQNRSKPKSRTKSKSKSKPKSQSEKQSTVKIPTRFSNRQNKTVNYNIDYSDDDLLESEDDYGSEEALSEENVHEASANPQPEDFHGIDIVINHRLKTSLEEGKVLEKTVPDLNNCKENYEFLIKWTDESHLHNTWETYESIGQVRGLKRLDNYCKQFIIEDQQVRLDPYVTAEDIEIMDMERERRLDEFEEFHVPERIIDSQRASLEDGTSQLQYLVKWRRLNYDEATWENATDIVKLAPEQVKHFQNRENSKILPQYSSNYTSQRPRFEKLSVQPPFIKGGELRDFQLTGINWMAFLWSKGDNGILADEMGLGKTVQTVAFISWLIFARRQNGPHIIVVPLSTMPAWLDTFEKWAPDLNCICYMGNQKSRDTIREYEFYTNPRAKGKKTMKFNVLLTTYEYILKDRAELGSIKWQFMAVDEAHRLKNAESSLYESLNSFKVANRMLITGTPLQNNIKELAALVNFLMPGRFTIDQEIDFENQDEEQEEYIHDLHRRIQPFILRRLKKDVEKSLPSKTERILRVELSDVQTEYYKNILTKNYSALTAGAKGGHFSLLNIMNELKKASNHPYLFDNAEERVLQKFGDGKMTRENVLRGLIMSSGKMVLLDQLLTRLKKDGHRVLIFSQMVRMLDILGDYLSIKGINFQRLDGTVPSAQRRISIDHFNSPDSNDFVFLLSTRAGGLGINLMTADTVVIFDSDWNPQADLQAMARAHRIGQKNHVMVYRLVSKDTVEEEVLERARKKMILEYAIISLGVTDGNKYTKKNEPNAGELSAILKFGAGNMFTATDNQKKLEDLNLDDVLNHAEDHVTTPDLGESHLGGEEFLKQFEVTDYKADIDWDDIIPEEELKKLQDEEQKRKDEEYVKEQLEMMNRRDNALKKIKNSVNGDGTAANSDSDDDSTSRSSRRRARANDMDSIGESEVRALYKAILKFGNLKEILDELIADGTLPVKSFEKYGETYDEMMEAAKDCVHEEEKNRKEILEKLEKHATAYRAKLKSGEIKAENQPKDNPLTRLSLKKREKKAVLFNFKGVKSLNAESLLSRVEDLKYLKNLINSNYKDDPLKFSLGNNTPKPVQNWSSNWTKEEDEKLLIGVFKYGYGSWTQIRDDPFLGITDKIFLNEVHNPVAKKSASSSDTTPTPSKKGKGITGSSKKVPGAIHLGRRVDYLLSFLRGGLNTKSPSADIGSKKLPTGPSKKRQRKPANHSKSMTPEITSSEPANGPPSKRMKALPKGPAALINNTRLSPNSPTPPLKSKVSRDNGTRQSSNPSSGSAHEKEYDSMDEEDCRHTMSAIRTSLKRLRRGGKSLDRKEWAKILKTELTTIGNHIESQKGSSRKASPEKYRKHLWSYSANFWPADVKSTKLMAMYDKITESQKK
# Assay: ScCHD-1 Enzyme Inhibition Assay; note: in the data most compounds retested in dose-response had high values
# Assay type: functional
# Set-up: scale not given: direction of the effect not stated beside the values
# Conditions: 30 µM
row,SMILES,Percent Effect [%]
1,O=C(NCCNc1ncccn1)N1CCN(Cc2cccnc2)CC1,-14.1
2,CC(C)N1CCC(N2CCN(C3CCC3)CC2CCO)CC1 (stereo not given),0.447
3,COc1ccc(CN2CCCC(Cn3nc(C)nc3C)C2)cc1F (stereo not given),4.68
4,Cc1cnn(CCCNC(=O)N2CCCCC(N3CCCC3)C2)c1 (stereo not given),-2.25
5,CCn1cc(NC(=O)NCC(c2cccs2)N(C)C)cn1 (stereo not given),-7.09
6,c1cnn(Cc2cn3c(n2)CN(Cc2nccs2)CC3)c1,-6.74
7,CCc1noc(C2CCN(C(=O)CCn3nc(C)cc3C)CC2)n1,-7.88
8,CC(C#N)CSc1ccccc1NCC(=O)Nc1ccc(F)cc1 (stereo not given),-0.597
9,CCc1nc(CN2CCCC(NCc3nnc(C4CC4)o3)C2)no1 (stereo not given),-21.2
10,CCc1ccc(CCC(=O)N2CCOCC2c2ncon2)cc1 (stereo not given),8.82
11,CC(=O)N1CCN(c2cc(C3CN(C)CCO3)nc(C)n2)CC1 (stereo not given),-1.64
12,CN(C)CC1CSCCCN1C(=O)Nc1ccc(C(C)(C)C)cc1 (stereo not given),-4.09
13,Cc1n[nH]c(C2CN(C(=O)c3ccco3)CCO2)n1 (stereo not given),-0.969
14,Clc1ccccc1C1(c2ccnc(CC3CC3)n2)CCNCC1,-0.745
15,Cc1cc2cc(C(=O)N[C@@H]3CC[C@@H](N4CCOCC4)[C@@H]3O)ccc2o1,-10.2
16,CC(C)c1nnc2n1CCN(CC(=O)Nc1nncs1)C2,-14.6
17,CCc1noc(C)c1C(=O)N1CCCC1c1c(C)nn(C)c1OC (stereo not given),0.826
18,COc1cc(C)nc(N2CCN(C(=O)c3ccc[nH]3)CC2)n1,-10.1
19,O=C(NCc1cccnc1)C1CC(=O)N(CC2CC2)C1 (stereo not given),-21.7
20,Fc1ccc(CN2CCO[C@H]3[C@H](OCC4CC4)CC[C@@H]32)cc1,-4.58

row,SMILES,Percent Effect [%]
1,COCCN1CCC2(CCCN(C(=O)c3cnoc3C)C2)C1=O (stereo not given),-5.73
2,CC(C)CCN1CCNC(=O)C1CC(=O)N1CCc2sccc2C1 (stereo not given),1.1
3,O=C(CN1CCCCC1Cn1cncn1)NC1CCN(C2CC2)CC1 (stereo not given),-11.3
4,COCCC(=O)N1CCC2(COCc3cnc(-c4ccccc4)nc32)C1 (stereo not given),-0.943
5,Cc1cc(CN2CCc3nn(C(C)C)c(=O)cc3C2)no1,-7.52
6,Cc1cccc(Cn2ccc(NS(C)(=O)=O)n2)c1,-7.65
7,CN1CCN(Cc2ccccc2CNC(=O)c2ccc(Br)cc2F)CC1,-4.37
8,CCCC(=O)N1CCC(O)(Cn2c(CC)nc3ccccc3c2=O)CC1,-6.13
9,CN(CC1(O)CCCCC1)C1CCCN(Cc2noc(C3CC3)n2)C1 (stereo not given),-3.04
10,Cc1ccc(N2CCCN(C(=O)C(C(C)C)n3cncn3)CC2)nn1 (stereo not given),-6.51
11,CCc1nnc(CNCC2CCCN2c2cccnn2)o1 (stereo not given),-4.05
12,Cc1cc(NC(=O)CN2CCc3nn(C)c(=O)cc3C2)on1,-4.24
13,CCc1c(C(=O)NCC(=O)OCC2CC2)cnn1-c1ccc(C)cc1,-9.54
14,Fc1ccc(CN2CCCN(Cc3cscn3)CC2)cc1,-21.9
15,Cc1cc(C)n(CC(=O)N2CCC(NS(C)(=O)=O)CC2)n1,-9.21
16,CC(=O)NCCNC(=O)CN1CCN(Cc2nccn2C)C(C)C1 (stereo not given),10
17,CSCCCN1CCCC1c1noc(C)n1 (stereo not given),-9.94
18,CCn1ccnc1CN1CCC(CNC(=O)c2ccc(C)nc2)C1 (stereo not given),-3.08
19,CC(=O)N1CC(Cc2nccc3ccn(C)c23)C1,-6.59
20,NC(=O)CN1CCC(NC(=O)c2ccn(-c3cccc(F)c3)n2)CC1,-2.21
